We go through twelve molecules from PubChem BioAssay (Tox21).

Assay [1] can be described thus: qHTS assay to identify small molecule that activate the aryl hydrocarbon receptor (AhR) signaling pathway - cell viability counter screen (AID 743086).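 Note: HepG2 liver cells carrying the AhR DRE luciferase reporter; series mostly up to about 70 µM; nearly all actives have a fitted effect of over 45% in size.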 Summed up: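 HepG2-AhR-luc (HG2L7.5c1) cells, 4000/well, treated 24 h at 37 C with compound; viability measured as CellTiter-Fluor fluorescence after 30 min in the same wells as the luciferase read.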
Background: In qHTS, concentration-response curves come from the screen itself.

Assay [2] is described as follows: qHTS assay for small molecule agonists of the antioxidant response element (ARE) signaling pathway (AID 743202; active = well fitted activation curve with a large enough effect in the signal ratio in the repeat runs, not every such curve was filed as active; the % refers to the signal ratio; note: potency is the fitted concentration of half-maximal effect). Summed up:
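HepG2 ARE-bla reporter line, 2,000 cells/well; 5 h preincubation 37 C/5% CO2; compound (DMSO) 16 h 37 C; B/G FRET substrate 2 h RT; fluorescence intensity.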

Assay [3] can be described thus: qHTS assay for small molecule agonists of the antioxidant response element (ARE) signaling pathway - cell viability counter screen (AID 743203; calls by dose curve; note: nearly all actives have a fitted effect of over 55% in size; note: potency is the fitted concentration of half-maximal effect). The method, boiled down: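 Parallel cytotoxicity read-out for the ARE-bla screen: HepG2 reporter cells, 16 hrs with compounds, then CellTiter-Glo luminescence.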
Assay [4] is described as follows: qHTS assay for small molecule activators of the heat shock response signaling pathway - cell viability counter screen (AID 743209). Note: nearly all actives have a fitted effect of over 50% in size. The method, boiled down: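 To flag cytotoxic compounds, HSE-bla HeLa cells plated at 1500 cells/well were dosed for 5 h at 37 C, followed by the reporter FRET read and then CellTiter-Glo, with luminescence recorded 30 min after reagent addition.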

A short description of assay [5]: qHTS assay to identify small molecule agonists of the peroxisome proliferator-activated receptor delta (PPARd) signaling pathway - cell viability counter screen (AID 743211). Note: nearly all actives have a fitted effect of over 55% in size. The method, boiled down: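 Read-out: CellTiter-Glo luminescence, 30 min RT, measured in the same wells as the beta-lactamase reporter. Cells: GeneBLAzer PPAR delta UAS-bla HEK293H, 3000 cells/well, compound exposure 17 h at 37C.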

Assay [6] deals with Peroxisome proliferator-activated receptor delta (Homo sapiens) (UniProt Q03181). Description: qHTS assay to identify small molecule agonists of the peroxisome proliferator-activated receptor delta (PPARd) signaling pathway (AID 743212; calls by dose curve). The method, boiled down:
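Read-out: beta-lactamase FRET fluorescence after 2 h room-temperature incubation with LiveBLAzer B/G substrate. Cells were HEK293H carrying a UAS-bla reporter for PPARd, treated at 37 C with DMSO-dissolved compounds.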

A short description of assay [7]: qHTS assay to identify small molecule antagonists of the peroxisome proliferator-activated receptor delta (PPARd) signaling pathway - cell viability counter screen (AID 743213). Note: nearly all actives have a fitted effect of over 50% in size. Note: potency is the fitted concentration of half-maximal effect. The method, boiled down: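 In this counter screen, HEK293H cells carrying a UAS-beta-lactamase reporter are co-treated with test compounds and 300 nM L165041 (final) for 17 h at 37 C; cell viability is quantified by CellTiter-Glo luminescence.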

The target of assay [8] is Peroxisome proliferator-activated receptor delta (Homo sapiens) (UniProt Q03181). Description: qHTS assay to identify small molecule antagonists of the peroxisome proliferator-activated receptor delta (PPARd) signaling pathway (AID 743215; active = well fitted inhibition curve with a large enough effect in the signal ratio in the repeat runs, not every such curve was filed as active; the % refers to the signal ratio;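 note: cells stimulated with agonist L165041 at 300 nM final during compound exposure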; note: potency is the fitted concentration of half-maximal effect). Summed up:
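Screen format: qHTS, antagonist mode. HEK293H PPARd-bla cells received compound and 300 nM L165041 (final), 17 h, 37 C. Beta-lactamase detected via FRET substrate fluorescence, 2 h, room temperature.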

Assay [9] is described as follows: qHTS assay to identify small molecule agonists of the farnesoid-X-receptor (FXR) signaling pathway - cell viability counter screen (AID 743218). Note: nearly all actives have a fitted effect of over 45% in size. Note: potency is the fitted concentration of half-maximal effect. Summed up:
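Same-well cytotoxicity check on FXR-UAS-bla HEK 293T cells: 5 h attachment, 16 h compound at 37 C, CellTiter-Glo luminescence read at room temperature after 30 min.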

A short description of assay [10]: qHTS assay to identify small molecule antagonists of the farnesoid-X-receptor (FXR) signaling pathway - cell viability counter screen (AID 743221; active = well fitted cell-killing curve with a large enough effect in the repeat runs, not every such curve was filed as active; note: nearly all actives have a fitted effect of over 50% in size). The method, boiled down:
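HEK 293T FXR-bla cells, 5 h pre-incubation; compound + CDCA 50 uM final, 16 h, 37 C; beta-lactamase FRET read first, then CellTiter-Glo luminescence, 30 min RT.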

Assay [11] has as its target Vitamin D3 receptor (Homo sapiens) (UniProt P11473). The assay can be described thus: qHTS assay to identify small molecule agonists of the vitamin D receptor (VDR) signaling pathway (AID 743222; calls by dose curve). The method, boiled down: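 Using LiveBLAzer B/G FRET detection, agonism was scored in VDR-bla cells exposed overnight (16 h, 37C) to DMSO-dissolved compounds; substrate incubation was 2 h at room temperature.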

For assay [12] the target is unchanged. Description: qHTS assay to identify small molecule antagonists of the vitamin D receptor (VDR) signaling pathway (AID 743223; active = well fitted inhibition curve with a large enough effect in the signal ratio in the repeat runs, not every such curve was filed as active; the % refers to the signal ratio). The method, boiled down:
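Beta-lactamase reporter read-out: FRET substrate fluorescence after 2 h at room temperature, following 16 h exposure of VDR-bla cells to test compound plus 3 nM (final) 1alpha,25-dihydroxyvitamin D3 agonist at 37C.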

The nature of assay [13]: qHTS assay to identify small molecule agonists of the vitamin D receptor (VDR) signaling pathway - cell viability counter screen (AID 743224). Note: nearly all actives have a fitted effect of over 50% in size. Note: potency is the fitted concentration of half-maximal effect. Summed up: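 Counter screen for cytotoxicity: VDR-bla cells at 2,000 cells/well, 16 h compound exposure, then CellTiter-Glo luminescence after the beta-lactamase measurement.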
Assay [14] has as its target Peroxisome proliferator-activated receptor gamma (Homo sapiens) (UniProt P37231). Description: qHTS assay to identify small molecule agonists of the peroxisome proliferator-activated receptor gamma (PPARg) signaling pathway (AID 743094; active = well fitted activation curve with a large enough effect in the signal ratio in the repeat runs, not every such curve was filed as active; the % refers to the signal ratio). Summed up: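 Fluorescence-based beta-lactamase readout in HEK293H PPARg UAS-bla cells after 17 h compound exposure (37C) and 1 h B/G FRET substrate incubation at room temperature.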

Assay [15] in a line: qHTS assay for small molecule activators of the heat shock response signaling pathway (AID 743210; active = well fitted activation curve with a large enough effect in the signal ratio in the repeat runs, with a control signal flat, not every such curve was filed as active; the % refers to the signal ratio;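 note: HeLa cells with beta-lactamase reporter driven by heat shock elements; series mostly up to about 63 µM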). Summed up:
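Beta-lactamase reporter read-out: FRET substrate fluorescence after 2.5 h at RT, following 5 h compound treatment at 37 C of HeLa cells carrying HSE-driven bla reporter; quantitative HTS format.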

Assay [16] can be described thus: qHTS assay to identify small molecule antagonists of the vitamin D receptor (VDR) signaling pathway - cell viability counter screen (AID 743225). Note: nearly all actives have a fitted effect of over 50% in size. Note: potency is the fitted concentration of half-maximal effect. The method, boiled down:
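Viability counter screen run in the same wells as the beta-lactamase reporter assay: HEK 293T VDR-UAS-bla cells, 16 h compound exposure at 37C with 3 nM (final) 1-alpha,25-dihydroxyvitamin D3. CellTiter-Glo luminescence, 30 min, room temperature.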

The target in assay [17] is Bile acid receptor (Homo sapiens) (UniProt Q96RI1). Description: qHTS assay to identify small molecule agonists of the farnesoid-X-receptor (FXR) signaling pathway (AID 743220; active = well fitted activation curve with a large enough effect in the signal ratio in the repeat runs, not every such curve was filed as active; the % refers to the signal ratio). Summed up:
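FXR-UAS-bla HEK 293T cells carrying a UAS-driven beta-lactamase reporter were plated for 5 h at 37C/5% CO2, then exposed to DMSO-dissolved Tox21 10K compounds for 16 h at 37C. A LiveBLAzer B/G FRET substrate was loaded for 2 h at room temperature before fluorescence reading.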

The nature of assay [18]: qHTS assay to identify small molecule antagonists of the peroxisome proliferator-activated receptor gamma (PPARg) signaling pathway - cell viability counter screen (AID 743194). Note: nearly all actives have a fitted effect of over 55% in size. The method, boiled down: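 Cytotoxicity counter screen in PPARg-bla HEK293H cells, same wells as reporter assay. Compounds plus 50 nM rosiglitazone (final) for 17 h at 37 C, then viability read by CellTiter-Glo luminescence.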

For assay [19], the target named is Bile acid receptor (Homo sapiens) (UniProt Q96RI1). The assay can be described thus: qHTS assay to identify small molecule antagonists of the farnesoid-X-receptor (FXR) signaling pathway (AID 743217; active = well fitted inhibition curve with a large enough effect in the signal ratio in the repeat runs, not every such curve was filed as active; the % refers to the signal ratio). Summed up: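 Quantitative HTS, beta-lactamase reporter format: FXR-UAS-bla HEK 293T cells co-treated 16 h at 37 °C with compounds and 50 uM final chenodeoxycholic acid, then read by B/G FRET fluorescence.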
Sequence of Bile acid receptor (Homo sapiens) (Q96RI1 whole entry, looked up): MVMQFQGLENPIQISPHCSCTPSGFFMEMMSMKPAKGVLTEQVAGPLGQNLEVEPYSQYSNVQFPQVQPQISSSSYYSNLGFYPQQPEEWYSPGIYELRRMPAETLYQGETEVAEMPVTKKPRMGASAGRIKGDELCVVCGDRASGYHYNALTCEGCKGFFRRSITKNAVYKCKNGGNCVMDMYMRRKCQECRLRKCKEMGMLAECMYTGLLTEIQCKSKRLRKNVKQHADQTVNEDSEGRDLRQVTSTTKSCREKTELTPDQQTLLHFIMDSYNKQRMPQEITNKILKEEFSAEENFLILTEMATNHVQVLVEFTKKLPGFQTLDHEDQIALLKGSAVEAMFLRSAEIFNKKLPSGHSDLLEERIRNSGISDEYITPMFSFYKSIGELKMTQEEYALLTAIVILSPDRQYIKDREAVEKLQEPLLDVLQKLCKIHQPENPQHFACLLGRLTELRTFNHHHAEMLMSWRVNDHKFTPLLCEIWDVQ

“And” between values parts separate entries of the source, which are not always exact repeats. Identical values can stand only once. Results filed as inconclusive are left out. Some compounds were tested as several samples or in several runs, with calls that do not always agree. The source made the active and inactive calls. Unless noted, calls come from the whole dose curve; as a rule, active = well fitted curve in the direction sought with a large enough effect in the repeat runs; inconclusive = weak or mixed curves; inactive = no such curve, though single readings can be large; an effect the other way counts as inactive or inconclusive.
% is set by controls: 0 for no effect and ±100 for the full control effect.

Sequence of Peroxisome proliferator-activated receptor gamma (Homo sapiens) (P37231 whole entry, looked up): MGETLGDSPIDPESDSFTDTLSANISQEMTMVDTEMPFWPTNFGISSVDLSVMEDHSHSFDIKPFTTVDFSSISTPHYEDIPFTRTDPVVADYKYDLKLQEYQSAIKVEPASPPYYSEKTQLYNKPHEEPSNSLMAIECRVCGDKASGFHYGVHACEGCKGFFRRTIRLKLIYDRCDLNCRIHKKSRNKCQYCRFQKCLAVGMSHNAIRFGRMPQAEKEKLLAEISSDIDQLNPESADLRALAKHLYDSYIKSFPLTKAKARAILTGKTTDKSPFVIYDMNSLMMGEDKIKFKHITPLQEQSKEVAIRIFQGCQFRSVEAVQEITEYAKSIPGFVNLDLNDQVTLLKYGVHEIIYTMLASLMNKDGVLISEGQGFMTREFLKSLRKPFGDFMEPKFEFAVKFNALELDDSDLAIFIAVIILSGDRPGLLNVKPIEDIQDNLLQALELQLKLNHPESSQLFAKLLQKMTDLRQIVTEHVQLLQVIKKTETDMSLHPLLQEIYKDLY
Sequence of Peroxisome proliferator-activated receptor delta (Homo sapiens) (Q03181 whole entry, looked up): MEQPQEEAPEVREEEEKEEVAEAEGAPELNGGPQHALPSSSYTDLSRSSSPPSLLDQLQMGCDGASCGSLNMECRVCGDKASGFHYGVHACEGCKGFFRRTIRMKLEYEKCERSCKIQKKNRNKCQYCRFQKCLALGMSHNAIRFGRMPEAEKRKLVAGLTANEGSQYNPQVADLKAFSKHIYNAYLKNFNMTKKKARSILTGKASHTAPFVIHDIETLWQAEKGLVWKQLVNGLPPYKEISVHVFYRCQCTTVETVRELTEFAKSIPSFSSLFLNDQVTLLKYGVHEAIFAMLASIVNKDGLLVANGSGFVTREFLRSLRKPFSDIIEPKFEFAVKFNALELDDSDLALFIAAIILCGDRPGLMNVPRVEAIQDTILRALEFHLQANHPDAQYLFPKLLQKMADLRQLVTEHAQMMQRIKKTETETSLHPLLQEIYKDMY
Sequence of Vitamin D3 receptor (Homo sapiens) (P11473 whole entry, looked up): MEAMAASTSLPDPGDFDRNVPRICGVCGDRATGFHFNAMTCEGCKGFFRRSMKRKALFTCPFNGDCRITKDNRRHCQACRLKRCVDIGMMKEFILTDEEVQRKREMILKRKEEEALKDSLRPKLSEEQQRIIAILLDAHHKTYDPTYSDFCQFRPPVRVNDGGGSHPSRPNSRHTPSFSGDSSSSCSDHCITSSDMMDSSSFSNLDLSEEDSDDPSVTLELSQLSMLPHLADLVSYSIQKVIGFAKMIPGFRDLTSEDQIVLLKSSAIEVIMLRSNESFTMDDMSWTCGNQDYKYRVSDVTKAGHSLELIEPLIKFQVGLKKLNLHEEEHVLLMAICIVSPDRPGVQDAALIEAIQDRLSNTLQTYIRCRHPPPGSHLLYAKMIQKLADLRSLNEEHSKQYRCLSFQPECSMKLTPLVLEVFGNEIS

As for `Cc1c(C(N)=O)cc([N+](=O)[O-])cc1[N+](=O)[O-]`, the Potency result in assay [1], in assay [2], in assay [3], in assay [4], in assay [5] and in assay [7] was “inactive” throughout. Also, the Potency result in assay [8], in assay [9], in assay [10] and in [13] was “inactive” each time. For the same molecule, the outcome in [6], in assay [11] and in assay [12] was inactive.
For `O=C(/C=C/c1ccccc1)OCc1ccccc1`, the Potency result in assay [1], in [14], in [3], in assay [4], in [15] and in [7] was “inactive” in each case. For the same molecule, the Potency entry in assay [8], in assay [9], in assay [10], in assay [13] and in [16] was “inactive” each time. Further, in assay [6], the result was inactive.
As to `O=C(Nc1ccc(Cl)cc1)Nc1ccc(Cl)c(Cl)c1`, the Potency result in [1], in [14], in [4], in [15] and in assay [16] was “inactive” throughout. Further, the Potency was 2.42 µM (active) and 2.73 µM (active) and 10.6 µM (active) in assay [3]; 19.4 µM (active) in assay [7]; 19.4 µM (active) in assay [8]; “inactive and 2.66 µM (active)” in assay [9]; 19.4 µM (active) and 11 µM (active) in [13]. Further, the result in [6] and in assay [17] was inactive.
With `O=C(COc1ccc(Cl)cc1)N1CCN(Cc2ccc3c(c2)OCO3)CC1`, the Potency entry in assay [1], in [3], in [4], in assay [15], in [7] and in assay [8] was “inactive” each time. In addition, the Potency result in assay [10] and in assay [13] was “inactive” throughout. Besides, the Potency in assay [2] was 15.4 µM (active) and 29.8 µM (active). The call in assay [6], in assay [11] and in assay [12] was inactive.
On to `OC[C@H]1O[C@@H]2O[C@H]3[C@H](O)[C@@H](O)[C@@H](O[C@H]4[C@H](O)[C@@H](O)[C@@H](O[C@H]5[C@H](O)[C@@H](O)[C@@H](O[C@H]6[C@H](O)[C@@H](O)[C@@H](O[C@H]7[C@H](O)[C@@H](O)[C@@H](O[C@H]8[C@H](O)[C@@H](O)[C@@H](O[C@H]1[C@H](O)[C@H]2O)O[C@@H]8CO)O[C@@H]7CO)O[C@@H]6CO)O[C@@H]5CO)O[C@@H]4CO)O[C@@H]3CO`, for which the Potency result in assay [1], in [18], in assay [2], in [3], in assay [4] and in assay [15] was “inactive” throughout. Moreover, the Potency entry in assay [7], in assay [9], in assay [10] and in assay [13] was “inactive” each time.
Regarding `O=C=Nc1ccc(Cc2ccc(N=C=O)cc2)cc1`, the Potency result in assay [1], in [18], in [3], in assay [4], in assay [15] and in [7] was “inactive” in each case. Also, the Potency result in [8], in assay [19], in assay [9], in assay [10], in [13] and in assay [16] was “inactive” in each case. Besides, the molecule was called inactive in [6], in assay [17], in [11] and in assay [12].
Regarding `CC(C)CC(C)(O)C#CC(C)(O)CC(C)C` (centres undefined), the Potency result in assay [1], in assay [2], in assay [3], in assay [4], in [15] and in [5] was “inactive” in each case. Moreover, the Potency entry in assay [7], in [9], in [10], in assay [13] and in assay [16] was “inactive” each time. Also, the outcome in assay [11] and in assay [12] was inactive.
For the molecule `Cc1cccc(N(C)C(=S)Oc2ccc3ccccc3c2)c1`, the Potency entry in assay [1], in [14], in assay [3], in [4], in assay [15] and in [7] was “inactive” throughout. The Potency entry in assay [19], in [9], in assay [10] and in assay [13] was “inactive” throughout. Moreover, the result in [17], in [11] and in [12] was inactive. Moreover, in assay [16], the Potency was 15.5 µM (active) and inactive.
Take `c1cc(N(CC2CO2)CC2CO2)ccc1OCC1CO1` (centres undefined): the Potency in assay [2] is 27.3 µM (active) and 19.3 µM (active). Moreover, the Potency result in assay [3], in assay [7], in assay [10], in assay [13] and in assay [16] was “inactive” each time.
As for `C=C(C)C1CC=C(C)CC1` (centres undefined), the Potency result in assay [1], in assay [2], in [3], in [4], in assay [15] and in [7] was “inactive” in each case. For the same molecule, the Potency entry in [9], in assay [10] and in assay [13] was “inactive” in each case.
On to `CN(C)c1nc(N(C)C)nc(N(C)C)n1`, for which the Potency entry in [1], in [18], in assay [2], in assay [3], in assay [4] and in assay [15] was “inactive” throughout. Besides, the Potency result in assay [5], in [7], in assay [8], in assay [19], in [10] and in assay [13] was “inactive” each time. The molecule was classed as inactive in [6], in [17], in assay [11] and in assay [12]. The viability change, negative = cytotoxic in assay [9] is -6.22% [at 5.95 µM] (inactive).
`c1ccc2c(c1)Oc1ccccc1S2`: the Potency entry in [1], in assay [2], in assay [3], in assay [4], in assay [15] and in [5] was “inactive” each time. Further, the Potency result in assay [7], in [8], in assay [9], in [10], in assay [13] and in assay [16] was “inactive” throughout. Moreover, the molecule was classed as inactive in assay [6], in assay [11] and in assay [12].
